HP1b chromo inh – HP1-beta chromodomain-methylated histone interaction inhibition; P83916; AlphaScreen HP1-beta / biotin-H3K9me3 peptide binding; Potency, µM (top dose mostly 114 µM), inactives show top-dose activity change, negative = inhibition, most hits filed as inhibitors; actives 0.56% (n = 390,000); AID 540317; further: potency means the concentration at half of the fitted maximal effect; nearly all actives have a fitted effect of over 70% in size
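HP1-beta protein (50 nM final) preincubated 30 min at room temperature with biotinylated H3(1-18)K9me3 peptide (50 nM) in PBS pH 7.4, 0.01% Tween-20, then compound added for 30 min. AlphaScreen streptavidin donor/nickel chelate acceptor beads (10 ug/mL final), 30 min dark, luminescence read.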
L3MBTL1 block – L3MBTL1 (human) inhibition; Potency, µM (top dose mostly 57.1 µM), for inactives: top-dose activity, negative = inhibition, usual class: inhibitors; AlphaScreen L3MBTL1–H3K9me1 peptide binding; actives 0.66% (n = 230,000); Q9Y468; further: potency means the concentration at half of the fitted maximal effect; on the % scale 0 is the no-effect control and ±100 the full control effect; nearly all actives have a fitted effect of over 60% in size
Target sequence (Q9Y468 whole entry, looked up): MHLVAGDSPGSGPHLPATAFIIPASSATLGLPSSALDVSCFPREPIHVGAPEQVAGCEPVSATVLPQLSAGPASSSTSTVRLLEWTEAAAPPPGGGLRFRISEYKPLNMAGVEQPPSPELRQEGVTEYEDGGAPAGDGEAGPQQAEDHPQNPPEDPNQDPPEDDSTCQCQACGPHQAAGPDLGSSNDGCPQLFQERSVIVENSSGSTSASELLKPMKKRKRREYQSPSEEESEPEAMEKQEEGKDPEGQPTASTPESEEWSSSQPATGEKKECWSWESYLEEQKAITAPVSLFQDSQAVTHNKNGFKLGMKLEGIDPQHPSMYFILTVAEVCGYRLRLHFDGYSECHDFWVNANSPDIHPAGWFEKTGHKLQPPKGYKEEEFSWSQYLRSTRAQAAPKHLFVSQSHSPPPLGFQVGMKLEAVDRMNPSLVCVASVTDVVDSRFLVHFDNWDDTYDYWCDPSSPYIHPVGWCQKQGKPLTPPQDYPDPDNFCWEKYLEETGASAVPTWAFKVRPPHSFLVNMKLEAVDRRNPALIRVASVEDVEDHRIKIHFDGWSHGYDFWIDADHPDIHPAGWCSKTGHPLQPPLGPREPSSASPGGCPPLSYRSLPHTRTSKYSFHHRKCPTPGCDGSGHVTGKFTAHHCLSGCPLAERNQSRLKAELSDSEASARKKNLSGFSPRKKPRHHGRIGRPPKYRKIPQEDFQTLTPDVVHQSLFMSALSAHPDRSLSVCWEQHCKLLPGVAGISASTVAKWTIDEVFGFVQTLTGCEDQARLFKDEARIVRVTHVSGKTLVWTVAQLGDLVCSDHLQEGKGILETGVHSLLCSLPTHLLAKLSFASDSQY
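L3MBTL1 (50 nM) pre-complexed 30 min with biotinylated H3(1-15)K9me1 peptide (75 nM), then compounds added for 30 min at room temperature; AlphaScreen streptavidin donor/nickel chelate acceptor beads (10 ug/mL final) read after 30 min dark incubation.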
G9a inh – G9a (human) methyltransferase inhibition; Potency, µM (highest dose often 102 µM), for the others: at the highest dose activity, negative = inhibition, most hits filed as inhibitors; G9a H3K9 monomethylation, AlphaScreen, 2 h; Q96KQ7; actives 8.8% (n = 350,000); further: potency means the concentration at half of the fitted maximal effect; on the % scale 0 is the no-effect control and ±100 the full control effect; nearly all actives have a fitted effect of over 75% in size
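AlphaScreen detection with an anti-monomethyl H3K9 antibody quantified product after a 2 h room-temperature reaction containing 500 nM biotinylated H3K9 peptide, 20 µM SAM and 20 nM enzyme, which had been preincubated 15 min with compound.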
JMJD2A Tudor – JMJD2A Tudor domain (human) inhibition. Potency, µM (top dose mostly 114 µM), for inactives: at the highest dose activity change, negative = inhibition, hits mostly inhibitors. actives 4.4% (n = 390,000). AlphaScreen JMJD2A-Tudor / H3K4me3 peptide binding; further: potency means the concentration at half of the fitted maximal effect; on the % scale 0 is the no-effect control and ±100 the full control effect; nearly all actives have a fitted effect of over 50% in size
BAZ2B block – BAZ2B (human) inhibition; AlphaScreen BAZ2B-H3K14Ac peptide displacement; actives 4.4% (n = 360,000); AID 504333; Potency, µM (doses to about 114 µM), for the others: at the highest dose activity change, negative = inhibition, actives largely listed as inhibitors; further: potency means the concentration at half of the fitted maximal effect; on the % scale 0 is the no-effect control and ±100 the full control effect; nearly all actives have a fitted effect of over 60% in size
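AlphaScreen displacement: compounds (up to 110uM) incubated 30 min at room temperature with a preformed 50 nM BAZ2B/50 nM biotinylated H3K14Ac peptide complex in PBS pH 7.4 with Tween-20. Donor and acceptor beads at 10 ug/mL final added, 20 min light-protected before reading.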
PI5P4K alpha inh – PI5P4K alpha (human) kinase inhibition. P48426. PI5P4Kalpha enzyme, ADP-Glo luminescence, 60 min; hits give low values. max response, %. actives 1.2% (n = 330,000); active means max response of -50% or lower; inconclusive means between -30% and -50%; inactive means -30% or higher; further: value at the top dose of about 77 µM; on the % scale 0 is the no-effect control and ±100 the full control effect
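ADP-Glo luminescence end-point after a 60 min room-temperature kinase reaction. PI5P4Kalpha and substrate in HEPES pH 7.4 buffer with EGTA, 0.1% CHAPS and 5% DMSO; ATP at 5 microM final.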
An asterisk follows results filed as active; ? = inconclusive; . = no result given; [ ] = dose if it differs, or a comment. Hits are enriched below; roughly 11% of the tested compounds scored in any of these assays. Unless noted, the call rests on the fitted dose curve; in most records, active means well fitted inhibition curve with a large enough effect; inconclusive means small, poorly fitted or top-dose-only effect; inactive means no such curve, though single readings can be large or run the other way.

SMILES | HP1b chromo inh | L3MBTL1 block | G9a inh | JMJD2A Tudor | BAZ2B block | PI5P4K alpha inh
CCN(CC)S(=O)(=O)c1cc(NC(=O)C2=COCCO2)ccc1Cl | -6% | -12% | 50µM* | -26% | -2% | -8
C=CC[N+]1([C@H]2C[C@H]3[C@@H]4CC[C@H]5C[C@H](O)[C@@H](N6CCOCC6)C[C@]5(C)[C@H]4CC[C@]3(C)[C@H]2OC(C)=O)CCCC1 | . | . | -25%[12.7 µM] | . | . | .
CCOCCCNC(=O)C1CCCN(Cc2nc(-c3ccc(CC)cc3)oc2C)C1 (configuration not stated) | 24% | . | -12%[59 µM] | -16% | -16% | .
CCOc1ccccc1NC(=O)Cn1cnc2onc(-c3ccc(F)cc3)c2c1=O | 40% | . | -5%[59 µM] | -8% | 11%[57.1 µM] | .
CN(C)CCN(C(=O)c1ccc(S(=O)(=O)N(C)CC2CCCO2)cc1)c1nc2cc3c(cc2s1)OCO3 (configuration not stated) | -12% | . | ? | ? | -38% | -6
CN(C)CCn1c(=O)n(Cc2ccccc2)c(=O)c2c3c(sc21)CCCCC3 | ? | . | 50µM* | 40µM* | ? | 6
CC1CCN(CCCCOc2ccc(Br)cc2)CC1 | -46% | 3% | ? | 5µM* | -36% | -7
COC(=O)CCC(=O)Nc1ccccc1C(=O)Nc1ccccc1 | 21% | 9% | 21%[59 µM] | 0% | -2% | 2
CC(=O)N1CCc2cc(Br)cc(S(=O)(=O)CCC(=O)N3CCN(c4ccc(F)cc4)CC3)c21 | 18% | . | -32%[59 µM] | -26% | ? | .
Cc1ccc(-c2csc(NC(=O)c3cccc(C)c3)c2C(=O)O)cc1 | 17% | . | . | 0% | . | ?
O=C(Nc1cccc(Cl)c1)c1cccc(N2C(=O)C3CC=CCC3C2=O)c1 (configuration not stated) | ? | . | 79µM* | -26% | ? | -6
COc1ccc(OC)c(C2/C(=C(/O)c3cnn(-c4ccccc4)c3C)C(=O)C(=O)N2CCN(C)C)c1 (configuration not stated) | 25% | . | ? | -4% | 50µM* | ?
CCc1ccc(N(CC(=O)NC2CCCC2)C(=O)CCC(=O)Nc2ccccn2)cc1 | 9% | . | -5% | -8% | -3% | -3
CCC(=NNc1ccc([N+](=O)[O-])cc1[N+](=O)[O-])c1ccccc1 | . | . | . | . | . | 6
Cc1ccnc(SCC(=O)c2cccc([N+](=O)[O-])c2)n1 | 32% | -2% | 22µM* | -6% | -26% | -6
COc1cc(NC(=O)c2cc3c(=O)oc4ccc(C)cc4c3s2)cc(OC)c1OC | 36% | . | 8%[59 µM] | 3% | -3% | .
Oc1[nH]c2ccccc2c1N=Nc1c(F)c(F)c(Cl)c(F)c1F | 52% | . | -3% | -1% | -7% | 6
Cc1cc(S(=O)(=O)Nc2ccc(N3CCOCC3)cc2)ccc1Br | 0% | . | 40µM* | ? | ? | -5
CC(=C\c1ccccc1)/C=C1/SC(=S)N(C(C(=O)O)C(C)C)C1=O (configuration not stated) | ? | -5% | 35µM* | ? | 71µM* | -8
O=C(CCc1ccccc1)NNC(=O)c1cc(Cl)ccc1O | 36% | 13% | . | -1% | 7% | 1
O=C(CN1CCCCCCC1)N/N=C/c1ccc(F)cc1F | ? | 5% | 22µM* | ? | -6% | 5
O=C(Nc1nc2ccc(F)cc2s1)c1ccccn1 | 61% | . | -3% | -12% | 40µM* | -4
CCOC(=O)C1CCN(C(=O)CSc2nnc(-c3ccco3)n2-c2ccccc2)CC1 | 27% | -2% | 45µM* | -16% | -5% | -5
CCc1nnc(NC(=O)CSc2nnc(COc3ccccc3C)o2)s1 | 56% | 1% | 50µM* | -8%[57.1 µM] | 0% | 1
Cn1c(=O)c2c(SCC(=O)NCC3CCCO3)nc(-c3cccc(F)c3)nc2n(C)c1=O (configuration not stated) | 14%[57 µM] | . | 6%[59 µM] | -13% | -11% | .
SMILES | HP1b chromo inh | L3MBTL1 block | G9a inh | JMJD2A Tudor | BAZ2B block | PI5P4K alpha inh
Nc1c(S(=O)(=O)O)cc(NC(=O)c2ccccc2)c2c1C(=O)c1ccccc1C2=O | ? | . | ? | 2.5µM* | 3.5µM* | -77*
COc1cccc(C(=O)NCCSc2c(-c3ccc(F)cc3)[nH]c3ccccc23)c1OC | 14% | . | -4%[59 µM] | -27% | -22% | .
CCCC1CC(C)(C(=O)CSc2n[nH]c(-c3ccccc3)n2)OC1=O (configuration not stated) | -10% | . | 32µM* | 35µM* | ? | .
O=[N+]([O-])c1ccccc1OCCNCc1ccccc1 | ? | 1% | 7.9µM* | 45µM* | ? | 1
COc1cc(C(=O)N2CCN(S(=O)(=O)c3cccs3)CC2)cc(OC)c1C | 32% | -15% | 4.5µM* | 79µM* | 50µM* | -3
CCOC(=O)CSc1nc2sc(C(=O)O)c(C)c2c(=O)[nH]1 | 33% | 3% | 79µM* | -6% | 3% | -76*
CCc1nc2ccccc2c(=O)n1NC(=O)c1c(O)c2ccccc2[nH]c1=O | -1% | 40% | 82%[59 µM] | 79µM* | ? | -6
C#CCSc1nnnn1-c1ccc(OCC)cc1 | 58% | 17% | 50µM* | 3% | -1% | -3
CC1=C(c2ccc(Cl)cc2)[N+](=O)C(C)(C)N1[O-] | -11% | 2% | 50µM* | -26% | -2% | ?
COC(=O)c1cc(NC(=O)c2cccs2)ccc1N1CCOCC1 | -2% | 16% | ? | 50µM* | -3% | 7
CCc1ccc2nc(N(CCCN(C)C)C(=O)c3ccc(S(=O)(=O)N(C)C4CCCCC4)cc3)sc2c1 | 14% | . | ? | ? | ? | 3
